Test results published in PubChem BioAssay AID504339 (National Center for Advancing Translational Sciences (NCATS), 2011).
Hit rate of the full screen: of about 390,000 compounds, about 17,000 (4.4%) were called active. Not shown: some 8% with an inconclusive outcome. The sample holds actives, similar compounds and a random draw of the others, so the mix is not that of the screen. Values without a mark were called inactive. Calls come from the whole dose curve; as a rule, active = well fitted inhibition curve with a large enough effect; inconclusive = small, poorly fitted or top-dose-only effect; inactive = no such curve, though single readings can be large or run the other way.

Target: Lysine-specific demethylase 4A (Homo sapiens) (UniProt O75164)
Assay: qHTS Assay for Inhibitors of JMJD2A-Tudor Domain; note: nearly all actives have a fitted effect of over 50% in size
Conditions: AlphaScreen JMJD2A-Tudor / H3K4me3 peptide binding; series mostly up to 114 µM; activity change, negative = inhibition: at the top concentration
% is set by controls: 0 for no effect and ±100 for the full control effect; potency is the fitted concentration of half-maximal effect.

Sequence of Lysine-specific demethylase 4A (Homo sapiens) (O75164 whole entry, looked up, the tested form may be a part): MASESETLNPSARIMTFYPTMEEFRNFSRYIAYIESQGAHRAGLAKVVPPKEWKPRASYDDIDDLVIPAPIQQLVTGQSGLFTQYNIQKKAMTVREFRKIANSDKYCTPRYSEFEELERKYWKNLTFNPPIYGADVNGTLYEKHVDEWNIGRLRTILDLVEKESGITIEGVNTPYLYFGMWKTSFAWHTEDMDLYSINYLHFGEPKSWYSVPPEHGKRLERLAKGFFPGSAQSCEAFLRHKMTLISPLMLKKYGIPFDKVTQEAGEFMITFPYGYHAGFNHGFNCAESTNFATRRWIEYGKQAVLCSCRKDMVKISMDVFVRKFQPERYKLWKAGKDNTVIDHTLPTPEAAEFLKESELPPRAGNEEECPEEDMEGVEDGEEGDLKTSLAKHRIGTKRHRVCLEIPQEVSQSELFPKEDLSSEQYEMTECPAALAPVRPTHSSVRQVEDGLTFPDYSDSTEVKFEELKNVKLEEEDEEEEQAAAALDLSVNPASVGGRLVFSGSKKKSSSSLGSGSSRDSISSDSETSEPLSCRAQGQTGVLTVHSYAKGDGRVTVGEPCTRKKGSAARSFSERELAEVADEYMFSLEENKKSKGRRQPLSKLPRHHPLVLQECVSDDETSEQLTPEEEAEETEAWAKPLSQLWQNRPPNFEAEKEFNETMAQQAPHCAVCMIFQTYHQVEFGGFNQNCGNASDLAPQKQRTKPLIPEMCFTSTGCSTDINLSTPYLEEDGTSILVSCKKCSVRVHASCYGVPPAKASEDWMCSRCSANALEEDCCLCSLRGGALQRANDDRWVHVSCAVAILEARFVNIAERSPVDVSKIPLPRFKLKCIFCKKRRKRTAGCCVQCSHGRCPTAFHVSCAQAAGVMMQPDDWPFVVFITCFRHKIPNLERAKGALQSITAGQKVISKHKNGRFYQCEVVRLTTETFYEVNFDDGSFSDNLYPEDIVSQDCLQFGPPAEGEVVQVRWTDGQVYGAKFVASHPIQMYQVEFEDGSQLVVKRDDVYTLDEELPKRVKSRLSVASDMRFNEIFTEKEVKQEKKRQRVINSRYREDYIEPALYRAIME

SMILES	activity change, negative = inhibition	Potency
CCC(=O)OC(Cc1ccccc1)(c1ccccc1)C(C)CN(C)C (stereo not given)	-23.4%	
CN(C)/C=C(\C=[N+](C)C)c1[nH]ncc1[N+](=O)[O-]	-5.84%	
COCCNC(=O)CN1C2CCC1CC(O)(c1cccnc1)C2 (stereo not given)	-0.69%	
O=C(Cc1ccccc1)N1CCN(C2CCCCCC2)CC1		79.4 µM (active)
CN(C)P(=S)(Nc1ccccc1)C(Cl)(Cl)Cl (stereo not given)	2.26% [at 57.1 µM]	
CCC(C)n1c(O)c(/C=N/Nc2nc3c(c(=O)n(C)c(=O)n3C)n2C)c(=O)[nH]c1=S (stereo not given)		79.4 µM (active)
CCOCCc1c(O)[nH]c(=S)[nH]c1=O		79.4 µM (active)
O=C(O)C1CSC(c2cccnc2)N1 (stereo not given)		7.94 µM (active)
CCOc1ccc(CN(CCCl)CCCl)cc1C(=O)OC		25.1 µM (active)
Cn1cc(/C=C/c2nc3ccccc3c(=O)n2-c2ccccc2)c2ccccc21	-25.8%	
COC(=O)C1=C(c2cc3ccccc3s2)C[C@@H]2CC[C@H]1N2C(=O)NCc1cccc2ccccc12	-13.7%	
CN(C)C(=O)NC(O)C(Cl)(Cl)Cl (stereo not given)	-1.74%	
CC(=O)c1c(O)n(C2CCCCCC2)c(=O)[nH]c1=O	-27.2%	
COC(=O)C1=C(c2cccc(OCc3ccccc3)c2)C[C@@H]2CC[C@H]1N2C(=O)NCc1ccc(Br)cc1	-30.2%	
COC(=O)C1=C(c2ccc(C(C)=O)cc2)C[C@@H]2CC[C@H]1N2C(=O)NCCNC(C)=O	-20.7%	
CC1CNCCN1c1ccc(Cl)cc1 (stereo not given)	-6.94%	
Cc1ccccc1N1C(=O)NC(=O)/C(=C\c2cc(C)n(C)c2C)C1=O	-16.1%	
CCN1CCN(Cc2cc(OC)c3c(c2)OCO3)CC1	-1.66%	
COc1ccccc1CN1CCN(C(=O)Cc2ccccc2)CC1		2.51 µM (active)
CNC(=O)O/N=C(\N)Cc1csc2ccc(Cl)cc12	-16.9%	
O=C1NC(=O)N(c2ccc(F)cc2)C(=O)/C1=C/c1ccc2c(c1)CCCN2Cc1ccccc1	-30.8%	
COC1C(O)C(C)OC(OC2CCC3(C=O)C(CCC4C3CCC3(C)C(C5=CC(=O)OC5)CCC43O)C2)C1O (stereo not given)	-1.36%	
O=C1NC(=O)N(Cc2ccco2)C(=O)/C1=C\c1cccn1CCOc1ccccc1	-23.6%	
O=c1[nH]c(=O)n(Cc2ccccc2)c(O)c1/C=N/Nc1c(F)c(F)c(F)c(F)c1F	2.68%	
CSc1ccc(C(=O)C2CCCN(Cc3ccn[nH]3)C2)cc1 (stereo not given)	-14.8%	

SMILES	activity change, negative = inhibition	Potency
COC(=O)C1=C(c2c(C)noc2C)C[C@@H]2CC[C@H]1N2C(=O)NCc1ccc2c(c1)OCO2	-0.714%	
NCCc1c[nH]c2ccc(O)cc12	-26.6%	
O=c1[nH]c(=S)n(C2CC2)c(O)c1/C=N/N1CCOCC1	-20.7%	
COc1cccc(N2C(=O)NC(=O)/C(=C\c3cn(C)c4ccccc34)C2=O)c1	-18.1%	
COc1cccc(N2C(=O)NC(=O)/C(=C\c3ccc([N+](=O)[O-])s3)C2=O)c1		35.5 µM (active)
Cc1ccc(Cn2nnnc2CN2CCC(n3nnc4ccccc43)CC2)cc1		50.1 µM (active)
C[C@]12CCC3C(CC[C@H]4[C@H](O)[C@H](O)CC[C@]34C)C1CCC2=O (stereo not given in full)	2.07%	
O=c1c2ccccc2nc(-c2ccc(Cl)cc2Cl)n1-c1ccncc1	-3.7%	
CC12CCC(O)CC1CCC1C2CCC2(C)C(C(=O)CC(O)C(F)(F)F)CCC12 (stereo not given)	-4.17%	
CCc1nnc(NS(=O)(=O)c2ccc(N=Cc3c(O)n(-c4ccccc4)c(=O)[nH]c3=O)cc2)s1	-5.84%	
O=C(COC(=O)c1ccccc1)Nc1ccccc1Sc1ccccc1	73.6%	
c1cncc(CNC2=NCCC2)c1	0% [at 57.1 µM]	
CC/C(=N\NC(=O)c1ccccc1O)c1c(O)n(Cc2ccccc2)c(=O)[nH]c1=O	-0.735% [at 11.4 µM]	
Cc1cc(/C=C2/C(=O)NC(=O)N(Cc3ccco3)C2=O)c(C)n1-c1ccc(C(=O)O)cc1	-22.4%	
COc1ccc(-n2c(O)c(C(C)=Nc3ccc4c(c3)CCC4)c(=O)[nH]c2=O)cc1	-6.38%	
CC1C(=O)OC2CCN3CC=C(COC(=O)C(C)(O)C1(C)O)C23 (stereo not given)	-9.52%	
COc1ccc(N=Cc2c(O)n(C)c(=O)[nH]c2=O)cc1	-10.2%	
COc1ccccc1-n1c(O)c(C=NC2CC2)c(=O)[nH]c1=O	25.3%	
CCOP(=O)(OCC)C(NC(=O)c1ccc(C)cc1)C(Cl)(Cl)Cl (stereo not given)	0.685%	
COc1cccc(OC)c1C(=O)NC(=S)N1C[C@H]2C[C@H](C1)c1cccc(=O)n1C2	-17.7%	
CCc1cccc2c(C#N)cn(CC(=O)N3CCOCC3)c12	-5.97%	
CC(C)c1ccc(-n2c(O)c(/C=N/N3CCOCC3)c(=O)[nH]c2=S)cc1	-11.7%	
C[C@]12CCCCC1=CC(=O)C1C2CC[C@@]2(C)C1C[C@@H](F)[C@@H]2O (stereo not given in full)	1.38%	
COc1ccc(CN2C(=O)NC(=O)/C(=C\c3ccc(OC)c(OC)c3OC)C2=O)cc1		56.2 µM (active)
O=c1[nH]c(=O)n(-c2ccc(F)cc2)c(O)c1C=NCCN1CCCCC1	-0.699%	
